Our source for the growth inhibition values is PubChem BioAssay (NCI).

A short description of experiment [1]: NCI Yeast Anticancer Drug Screen. Data for the rad50 strain (AID 155).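 Further: 0% = growth of vehicle-only cultures of the same strain.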 Conditions: S. cerevisiae rad50 strain growth inhibition, hits give high values. The essentials: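 Vehicle-treated cultures provide the reference for the growth inhibition reported for compound-exposed, repair-deficient yeast.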
Experiment [2] can be described thus: NCI Yeast Anticancer Drug Screen. Data for the mec2-1 strain (AID 157). To be noted: S. cerevisiae mec2-1 strain, hits give high values. The essentials: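 Mutant yeast (mec2-1) grown with compound; growth inhibition relative to vehicle control reported.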
The nature of experiment [3]: NCI Yeast Anticancer Drug Screen. Data for the sgs1 mgt1 strain (AID 161).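 Further: 0% = growth of cultures given vehicle only.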 To be noted: S. cerevisiae sgs1 mgt1 strain, hits give high values. The method in brief:
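This yeast growth screen uses a strain with defined DNA-repair lesions; compound-treated growth is compared with vehicle-treated growth.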

Experiment [4] in a line: NCI Yeast Anticancer Drug Screen. Data for the cln2 rad14 strain (AID 165).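 Further: 0% = growth equal to vehicle treated cultures.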 To be noted: S. cerevisiae cln2 rad14 strain, hits give high values. The method in brief: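 Readout is yeast growth inhibition versus vehicle-treated controls, using a strain with cln2 and rad14 alterations exposed to compound.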
Experiment [5] can be described thus: NCI Yeast Anticancer Drug Screen. Data for the bub3 strain (AID 167). To be noted: S. cerevisiae bub3 mutant strain, hits give high values. The method in brief:
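Mutant yeast screening strain plus compound; vehicle-treated cultures serve as the 0% inhibition reference.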

Experiment [6] in a line: NCI Yeast Anticancer Drug Screen. Data for the mlh1 rad18 strain (AID 175). Conditions: S. cerevisiae mlh1 rad18 strain growth inhibition, hits give high values. The method in brief:
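Genetically defined yeast (DNA repair-deficient) exposed to compounds; growth inhibition determined relative to vehicle.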

Setting [7] is: at 5.0 µM (retest, dose inferred, filed as 0.5).
[8] abbreviates: at 50.0 µM (retest, dose inferred, filed as 5.0).

Compounds without any hit were thinned out: in the full panel of roughly 79,000, 15% have a hit. Unmarked numbers belong to inactive results. The source made the active and inactive calls. No stated cut-off is given here; in the data, active means growth inhibition above about 70%; inactive means the rest.

Take `OC1CCCC2CCCNC12` (stereo unspecified): the growth inhibition in experiment [1] (setting [7]) is 84% (active); in experiment [1] (setting [8]), 97% (active); in experiment [1] (at 50.0 µM), 86.4% (active); in experiment [2] (setting [7]) it was 79% (active); in experiment [2] (setting [8]), 98% (active); in experiment [2] (at 50.0 µM), 90% (active). Further, the growth inhibition in experiment [3] (setting [7]) is 97% (active); in experiment [3] (setting [8]) it was 98% (active); in experiment [3] (at 50.0 µM), 90% (active); in experiment [4] (setting [7]), 81% (active); in experiment [4] (setting [8]), 98% (active); in experiment [4] (at 50.0 µM) it was 86.3% (active). In addition, the growth inhibition in experiment [5] (setting [7]) was 96% (active); in experiment [5] (setting [8]), 98% (active); in experiment [5] (at 50.0 µM) it was 91.8% (active); in experiment [6] (setting [7]) it was 73% (active); in experiment [6] (setting [8]) it was 97% (active); in experiment [6] (at 50.0 µM) it was 91.2% (active).

For `C/C(=C\c1ccc(Cl)c(Cl)c1)[N+](=O)[O-]`, the growth inhibition in experiment [1] (setting [7]) was 82% (active); in experiment [1] (setting [8]), 98% (active); in experiment [1] (at 50.0 µM), 0%; in experiment [2] (setting [7]) it was 12%; in experiment [2] (setting [8]) it was 92% (active); in experiment [2] (at 50.0 µM) it was -9.75%. Besides, the growth inhibition in experiment [3] (setting [7]) is 27%; in experiment [3] (setting [8]) it was 100% (active); in experiment [3] (at 50.0 µM), 21%; in experiment [4] (setting [7]), 5%; in experiment [4] (setting [8]), 59%; in experiment [4] (at 50.0 µM), -14.3%. For the same compound, the growth inhibition in experiment [5] (setting [7]) was 14%; in experiment [5] (setting [8]) it was 98% (active); in experiment [5] (at 50.0 µM), -4.85%.

For `CCOP(=O)(N=Nc1cccnc1)OCC`, the growth inhibition was -2% in experiment [1] (setting [7]); -17% in experiment [1] (setting [8]); 14% in experiment [1] (at 50.0 µM); 2% in experiment [2] (setting [7]); -10% in experiment [2] (setting [8]); 6.35% in experiment [2] (at 50.0 µM). Moreover, the growth inhibition was -1% in experiment [3] (setting [7]); -11% in experiment [3] (setting [8]); 5.05% in experiment [3] (at 50.0 µM); 1% in experiment [4] (setting [7]); -17% in experiment [4] (setting [8]); 59.8% in experiment [4] (at 50.0 µM). Further, the values for the growth inhibition in experiment [5] (setting [7]), in experiment [5] (setting [8]) and in experiment [5] (at 50.0 µM) were 1%, -3% and 20.1%, respectively.

As to `O=c1cccc(C2CC(CO)C3CCCCN3C2)[nH]1` (stereo unspecified), the growth inhibition is 1% in experiment [1] (setting [7]); -1% in experiment [1] (setting [8]); 69.3% in experiment [1] (at 50.0 µM); 1% in experiment [2] (setting [7]); -2% in experiment [2] (setting [8]); 91.8% (active) in experiment [2] (at 50.0 µM). The growth inhibition in experiment [3] (setting [7]) is 2%; in experiment [3] (setting [8]), 1%; in experiment [3] (at 50.0 µM), 57.5%; in experiment [4] (setting [7]), -8%; in experiment [4] (setting [8]) it was -12%; in experiment [4] (at 50.0 µM) it was 37.3%. Further, the growth inhibition was 3% in experiment [5] (setting [7]); 2% in experiment [5] (setting [8]); 53.2% in experiment [5] (at 50.0 µM); -2% in experiment [6] (setting [7]); -3% in experiment [6] (setting [8]); -50.8% in experiment [6] (at 50.0 µM).

Consider `IC(I)=C(I)I`, for which the growth inhibition is 98% (active) in experiment [1] (setting [7]); 93% (active) in experiment [1] (setting [8]); 88.5% (active) in experiment [1] (at 50.0 µM); 100% (active) in experiment [2] (setting [7]); 96% (active) in experiment [2] (setting [8]); 92.2% (active) in experiment [2] (at 50.0 µM). Besides, the growth inhibition in experiment [3] (setting [7]) is 99% (active); in experiment [3] (setting [8]) it was 96% (active); in experiment [3] (at 50.0 µM), 91.9% (active); in experiment [4] (setting [7]), 99% (active); in experiment [4] (setting [8]) it was 96% (active); in experiment [4] (at 50.0 µM), 90.8% (active). Besides, the growth inhibition is 100% (active) in experiment [5] (setting [7]); 95% (active) in experiment [5] (setting [8]); 90% (active) in experiment [5] (at 50.0 µM); 99% (active) in experiment [6] (setting [7]); 91% (active) in experiment [6] (setting [8]); 90.1% (active) in experiment [6] (at 50.0 µM).

For the compound `Sc1nc2ccccc2s1.Sc1nc2ccccc2s1.Sc1nc2ccccc2s1.Sc1nc2ccccc2s1.[Cl][Rh][Cl]`, the growth inhibition was 20% in experiment [1] (setting [7]); 95% (active) in experiment [1] (setting [8]); 95.7% (active) in experiment [1] (at 50.0 µM); 12% in experiment [2] (setting [7]); 96% (active) in experiment [2] (setting [8]); 98.5% (active) in experiment [2] (at 50.0 µM). The growth inhibition in experiment [3] (setting [7]) was 38%; in experiment [3] (setting [8]), 97% (active); in experiment [3] (at 50.0 µM), 93.3% (active); in experiment [4] (setting [7]), 0%; in experiment [4] (setting [8]), 94% (active); in experiment [4] (at 50.0 µM), 97.1% (active). For the same compound, the growth inhibition in experiment [5] (setting [7]) is 31%; in experiment [5] (setting [8]), 97% (active); in experiment [5] (at 50.0 µM), 96.8% (active).

`O=C1C=C(N2CC2)C(=O)C(N2CC2)=C1N1CC1`: the growth inhibition is 97% (active) in experiment [1] (setting [7]); 98% (active) in experiment [1] (setting [8]); 99.2% (active) in experiment [1] (at 50.0 µM); 98% (active) in experiment [2] (setting [7]); 99% (active) in experiment [2] (setting [8]); 99.2% (active) in experiment [2] (at 50.0 µM). Also, the growth inhibition is 97% (active) in experiment [3] (setting [7]); 98% (active) in experiment [3] (setting [8]); 98.8% (active) in experiment [3] (at 50.0 µM); 99% (active) in experiment [4] (setting [7]); 98% (active) in experiment [4] (setting [8]); 99% (active) in experiment [4] (at 50.0 µM). The growth inhibition in experiment [5] (setting [7]) was 97% (active); in experiment [5] (setting [8]), 97% (active); in experiment [5] (at 50.0 µM), 99.2% (active); in experiment [6] (setting [7]), 98% (active); in experiment [6] (setting [8]), 98% (active); in experiment [6] (at 50.0 µM) it was 99% (active).

For `O=C(Oc1ccc(S(=O)(=O)F)cc1F)c1ccccc1Cl`, the growth inhibition in experiment [1] (setting [7]) is 5%; in experiment [1] (setting [8]), 99% (active); in experiment [1] (at 50.0 µM), 99.2% (active); in experiment [2] (setting [7]), 5%; in experiment [2] (setting [8]) it was 99% (active); in experiment [2] (at 50.0 µM), 99.5% (active). The growth inhibition was -2% in experiment [3] (setting [7]); 99% (active) in experiment [3] (setting [8]); 99.3% (active) in experiment [3] (at 50.0 µM); -10% in experiment [4] (setting [7]); 99% (active) in experiment [4] (setting [8]); 99% (active) in experiment [4] (at 50.0 µM). The growth inhibition was 6% in experiment [5] (setting [7]); 99% (active) in experiment [5] (setting [8]); 99.4% (active) in experiment [5] (at 50.0 µM); 21% in experiment [6] (setting [7]); 99% (active) in experiment [6] (setting [8]); 98.7% (active) in experiment [6] (at 50.0 µM).

As to `COc1ccccc1[As]=[As]c1ccccc1OC` (stereo unspecified), the growth inhibition in experiment [1] (setting [7]) is 30%; in experiment [1] (setting [8]), 99% (active); in experiment [1] (at 50.0 µM) it was 99.5% (active); in experiment [2] (setting [7]), 20%; in experiment [2] (setting [8]), 99% (active); in experiment [2] (at 50.0 µM) it was 99.5% (active). In addition, the growth inhibition in experiment [3] (setting [7]) was 48%; in experiment [3] (setting [8]), 99% (active); in experiment [3] (at 50.0 µM), 99.4% (active); in experiment [4] (setting [7]), 34%; in experiment [4] (setting [8]), 99% (active); in experiment [4] (at 50.0 µM), 98.3% (active). The growth inhibition in experiment [5] (setting [7]) was 85% (active); in experiment [5] (setting [8]) it was 99% (active); in experiment [5] (at 50.0 µM) it was 99.3% (active); in experiment [6] (setting [7]), 75% (active); in experiment [6] (setting [8]), 99% (active); in experiment [6] (at 50.0 µM) it was 99.3% (active).

In the case of `O=c1c2ccccc2[nH]c(=S)n1-c1cccc(C(F)(F)F)c1`, the growth inhibition was 65% in experiment [1] (setting [7]); 69% in experiment [1] (setting [8]); 72.2% (active) in experiment [1] (at 50.0 µM); 49% in experiment [2] (setting [7]); 59% in experiment [2] (setting [8]); 76.3% (active) in experiment [2] (at 50.0 µM). For the same compound, the growth inhibition in experiment [3] (setting [7]) was 55%; in experiment [3] (setting [8]), 59%; in experiment [3] (at 50.0 µM), 77% (active); in experiment [4] (setting [7]), 52%; in experiment [4] (setting [8]), 48%; in experiment [4] (at 50.0 µM) it was 61.7%. Besides, the growth inhibition in experiment [5] (setting [7]) is 71% (active); in experiment [5] (setting [8]) it was 77% (active); in experiment [5] (at 50.0 µM), 77.7% (active); in experiment [6] (setting [7]) it was 79% (active); in experiment [6] (setting [8]), 81% (active); in experiment [6] (at 50.0 µM), 69.2%.
